# Laboratory results reported in PubChem BioAssay (NCI).
# About 83,000 compounds went through this panel and 20% of them were active in at least one assay; those are over-represented in the sample as a whole.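 Activity criterion: percent growth below 10, measured after cells in 96-well plates were exposed to a single compound concentration for 48 hours.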 A number with no mark means an inactive call. Activity calls are given as the source filed them.
# Columns and labels:
# Test in all cases: NCI-60 one-dose screen, 48 h (100 = growth as untreated, 0 = no growth, -100 = all killed)
# Details in all cases: 10 µM unless noted
# SK-MEL-2 melanoma = tested on: SK-MEL-2 melanoma
# EKVX NSCLC = tested on: EKVX NSCLC
# SN12C renal = tested on: SN12C renal
# UO-31 renal = tested on: UO-31 renal
# TK-10 renal = tested on: TK-10 renal
# ACHN renal = tested on: ACHN renal
# CAKI-1 renal = tested on: CAKI-1 renal
# A498 renal = tested on: A498 renal
# CCRF-CEM leukemia = tested on: CCRF-CEM leukemia
# MOLT-4 leukemia = tested on: MOLT-4 leukemia
# SR leukemia = tested on: SR leukemia
# RPMI-8226 leukemia = tested on: RPMI-8226 leukemia
# OVCAR-8 ovarian = tested on: OVCAR-8 ovarian
# OVCAR-5 ovarian = tested on: OVCAR-5 ovarian
# OVCAR-4 ovarian = tested on: OVCAR-4 ovarian
# SK-OV-3 ovarian = tested on: SK-OV-3 ovarian
# IGROV1 ovarian = tested on: IGROV1 ovarian
# OVCAR-3 ovarian = tested on: OVCAR-3 ovarian
# NCI/ADR-RES ovarian = tested on: NCI/ADR-RES ovarian
# HS 578T breast = tested on: HS 578T breast
Structure (SMILES),growth (SK-MEL-2 melanoma),growth (EKVX NSCLC),growth (SN12C renal),growth (UO-31 renal),growth (TK-10 renal),growth (ACHN renal),growth (CAKI-1 renal),growth (A498 renal),growth (CCRF-CEM leukemia),growth (MOLT-4 leukemia),growth (SR leukemia),growth (RPMI-8226 leukemia),growth (OVCAR-8 ovarian),growth (OVCAR-5 ovarian) [%],growth (OVCAR-4 ovarian),growth (SK-OV-3 ovarian),growth (IGROV1 ovarian),growth (OVCAR-3 ovarian),growth (NCI/ADR-RES ovarian),growth (HS 578T breast) [%]
CCCCCCCC/C=C\CCCCCCCCOc1ccc(CC(=O)NCC[N+]2(C)CCCC2)cc1,103%,86.1%,42.5%,93.3%,38.5%,84.1%,50.9%,86.4%,29.5%,68.4%,50.3%,58.2%,50.4%,25,62.1%,104%,-11.8% (active),84.3%,111%,–
Cn1ccnc1C(=O)/C=C/c1ccc(CC(=O)Nc2cc(F)c(F)c(F)c2)cc1,99.6%,32.3%,13.2%,31.7%,47.8%,45.9%,31.4%,65%,8.15% (active),6.4% (active),12.1%,4.01% (active),-3.42% (active),17.9,41.7%,85.2%,29%,-33.9% (active),-29.8% (active),–
C=C(C)[C@@H]1CC[C@]2(C(=O)NC(C)=O)CC[C@]3(C)[C@H](CC[C@@H]4[C@@]5(C)CCCNC(C)(C)[C@@H]5CC[C@]43C)[C@@H]12,-34.6% (active),68.8%,22.2%,49.7%,10.6%,-30.1% (active),71.8%,88.6%,1.24% (active),-13.1% (active),-24.5% (active),-30.3% (active),17.5%,67.9,33.9%,68.6%,20.4%,-34.3% (active),29.4%,–
O=C1NCCN1/N=C/c1c(Cl)n(Cc2ccc(Cl)cc2)c2ccccc12,91.7%,88.9%,85.8%,72.4%,90.8%,94.4%,-18.9% (active),-85.5% (active),89%,65.6%,78.4%,82.6%,78.7%,96.8,79.1%,146%,24.9%,84.8%,90.8%,90.3
CN(C)c1ccc(/C=N/NC(=O)CSc2nc3sc4c(c3c(=O)n2-c2ccccc2)CCCCC4)cc1,78.6%,47%,55.5%,77.8%,64.9%,24.6%,8.87% (active),34.8%,70.9%,71.8%,22.7%,76.8%,20.6%,50.7,19.7%,67.1%,36.5%,12%,59.1%,–
C=C(CNCCc1ccc(O)cc1)[C@@H]1CC[C@]2(CO)CC[C@]3(C)[C@H](CC[C@@H]4[C@@]5(C)CCC(N)C(C)(C)[C@@H]5CC[C@]43C)[C@@H]12 (stereo not given in full),-81.4% (active),-62.8% (active),-81.7% (active),-98.9% (active),-84.5% (active),-71.9% (active),-81.8% (active),64.5%,-26.8% (active),-32.4% (active),-43.9% (active),-46.5% (active),-56.8% (active),11.4,-16.2% (active),-6.7% (active),-57.3% (active),-53.5% (active),60.4%,–
CO[C@H]1CC(c2ccc[nH]2)=N[C@]12O[C@@H](C)C[C@@H]1CCCCCCCc3ccc([nH]3)[C@H]12,-16.2% (active),29.4%,33.6%,-15.6% (active),15%,8.05% (active),9.32% (active),57.4%,22.7%,20.6%,9.34% (active),-1.79% (active),14.8%,29.7,29.2%,30%,28.9%,29.2%,17.1%,29.2
COc1nc2ccccc2cc1/C=[N+](\[O-])c1ccccc1,87.8%,87%,59.1%,43.9%,79.6%,86.1%,79.8%,90.3%,13.1%,29.5%,21.5%,14.2%,37.3%,97.4,74.3%,87.3%,86.7%,86.2%,44.9%,81.5
